Here are results for 40 compounds from PubChem BioAssay (NCATS).

Results filed as inconclusive are left out. A call without a number means that no potency is given here. Calls of active or inactive are those of the source. The call rests on the fitted dose curve; in most records, active means well fitted cell-killing curve with a large enough effect; inconclusive means small, poorly fitted or top-dose-only effect; inactive means flat fitted curve, though single readings scatter.
Potency means the concentration at half of the fitted maximal effect.

The assay can be described thus: qHTS of pediatric cancer cell lines to identify multiple opportunities for drug repurposing: Primary screen for U-2 OS cells (AID 1347096). Further: nearly all actives have a fitted effect of over 50% in size. The note with it: U-2 OS viability, CellTiter-Glo luminescence, 48 h; series mostly up to 46 µM. The text has this: Drug repurposing or repositioning has been offered as a strategy for drug development in oncology programs. This approach has special potential for childhood cancers and other rare or orphan diseases, where the expected return on new drug development has been a disincentive to pharmaceuticals.
In this project we exploit the poly-pharmacology of drugs to discover new indications via phenotypic screening of a panel of 19 well-characterized cell lines derived from solid tumors seen in children and adolescents. The goal is to identify approved drugs with previously unrecognized anticancer properties that has the potential to reveal new mechanisms and biological processes involved in carcinogenesis or drug resistance. We employed a titration-based paradigm (quantitative high-throughput screening or qHTS), where all compounds were tested at multiple concentrations for their effect on cell viability. Concentration-response curves (CRCs) were derived directly from the primary screen, and both potency and efficacy values were used to identify compounds with robust bioactivity profiles. We screened the NIH Chemical Genomics Center (NCGC) Pharmaceutical Collection (NPC) and Mechanism Interrogation Plate (MIPE) small molecule collections of approved and investigational compounds against these cell lines; and measured metabolically active cells after 48 hours of compound treatment as a proxy for cell viability.
Assay Submitter: Nathalia J. Martinez, National Center for Advancing Translational Sciences, National Institutes of Health, Rockville, MD, USA; email: natalia.martinez@nih.gov
[1] Shen, M et al. Quantitative high-throughput phenotypic screening of pediatric cancer cell lines identifies multiple opportunities for drug repurposing. Oncotarget 2017 Dec 19;9(4):4758-4772. PMID 29435139.
The cells were obtained from University of North Carolina (UNC), Pediatric Preclinical Testing Program (PPT), and Coriell Institute (CI).
qHTS cell viability assay:
Cells were assayed in growth media at a density of 500-1,000 cells/well. Five microliters of cells were dispensed into 1,536-well, white, solid-bottom, TC-treated plates (Greiner Bio One) using a multidrop dispenser and incubated at 37 degrees C, 5% CO2, under a humidified atmosphere for 5 hours. Twenty-three nanoliters of compounds and controls (neutral control DMSO or positive control bortezomib at final concentration of 2.3 µM) were subsequently transferred by Kalypsys pintool. For primary screens, the MIPE collection was tested at 11-point dilutions (final concentrations range from 0.78 nM to 46 µM) and the NPC collection at 8-point dilutions (final concentrations range from 0.59 nM to 46 µM). Compounds tested in follow-up screens were assayed at 11-point dilutions. Cells were incubated for 48 hours, followed by addition of 3 µL of CellTiter-Glo (Promega). After a 15 min incubation at room temperature, samples were analyzed for luminescence intensity using a ViewLux High-throughput CCD imager equipped with clear filters.
(In general: Quantitative high-throughput screening tests each substance at several concentrations.)
For `CCCCC(CC)COC(=O)c1ccccc1C(=O)OCC(CC)CCCC` (stereo not given), the Potency entry is “inactive”.

For the compound `O=C(O)CNC(=O)c1c(O)c2ccccc2n(Cc2ccccc2)c1=O`, the Potency result is “inactive”.

As to `O=S(=O)(CC1CS1)c1ccc(Oc2ccccc2)cc1` (stereo not given), the Potency entry is “inactive”.

On to `CCOP(=O)(OCC)C(C)NC(=O)N(CCCl)N=O` (stereo not given), for which the Potency entry was “inactive”.

On to `COCC1(CO)C(=O)C2CCN1CC2` (stereo not given), for which the Potency result was “inactive”.

In the case of `COC(=O)c1cncn1C(C)c1ccccc1` (stereo not given), the Potency entry is “inactive”.

With `COc1nn(CSP(=S)(OC)OC)c(=O)s1`, the Potency entry was “inactive”.

Consider `CCN1C[C@]2(OC(=O)c3ccccc3NC(C)=O)CC[C@H](OC)[C@@]34[C@H]5CC6[C@@H](OC)C[C@](O)(C(C[C@@H]23)[C@@H]14)[C@@]5(O)[C@@H]6OC`, for which the Potency entry was “inactive”.

With `Fc1cc(Br)ccc1CBr`, the Potency result was “inactive”.

On to `CN(C)[C@@H]1C(=O)C(C(N)=O)=C(O)[C@@]2(O)C(=O)C3=C(O)c4c(O)cccc4[C@@](C)(O)[C@H]3[C@H](O)[C@@H]12`, for which the Potency entry was “inactive”.

For the compound `CC(=O)O[C@@]12CO[C@H]1C[C@H](O)[C@@]1(C)C(=O)[C@H](O)C3=C(C)[C@@H](O)C[C@@](O)([C@@H](OC(=O)c4ccccc4)[C@@H]21)C3(C)C`, the Potency entry is “inactive”.

For `CCNC(=O)CC1N=C(c2ccc(Cl)cc2)c2cc(OC)ccc2-n2c(C)nnc21` (stereo not given), the Potency result is “inactive”.

Turning to `CCC(=O)OC1CCC2C3CCC4=CC(=O)CC[C@@]4(C)C3CC[C@]12C` (stereo not given in full), the Potency result was “inactive”.

For the compound `CC[C@@H](C(N)=O)N1CCCC1=O`, the Potency entry is “inactive”.

On to `CC(O)=C(C#N)C(=O)Nc1cc(Br)ccc1Br`, for which the Potency result is “inactive”.

With `O=[N+]([O-])c1ncc[nH]1`, the Potency entry is “inactive”.

`CCCCOC(=O)c1ccccc1C(=O)OCc1ccccc1`: the Potency entry is “inactive”.

On to `CC(C)(O)C(=O)Nc1ccc([N+](=O)[O-])c(C(F)(F)F)c1`, for which the Potency result is “inactive”.

Regarding `C=C1C[C@H]2[C@H]3CCC(=O)[C@@]3(C)CC[C@@H]2[C@@]2(C)C=CC(=O)C=C12`, the Potency entry was “inactive”.

`CCOP(=O)(NC(C)C)Oc1ccc(SC)c(C)c1` (stereo not given): the Potency result is “inactive”.

In the case of `CC(=Cc1csc(C)n1)[C@@H]1C[C@H]2O[C@@H]2CCC[C@H](C)[C@@H](O)[C@@H](C)C(=O)C(C)(C)[C@@H](O)CC(=O)O1`, the Potency entry was “inactive”.

Consider `CCC(=O)O[C@@H]1C=C2CCC3C(CCC4(C)C3CC[C@@H]4OC(=O)CC)C2CC1` (stereo not given in full), for which the Potency entry was “inactive”.

Regarding `COc1ccc2c(c1)[C@]13CCCCC1C(C2)N(C)CC3` (stereo not given in full), the Potency entry is “inactive”.

On to `CSCC[C@@H](NC(=O)[C@@H](Cc1ccccc1)NC(=O)CNC(=O)CNC(=O)[C@@H](N)Cc1ccc(O)cc1)C(=O)O`, for which the Potency result is “inactive”.

Turning to `CC=C(C)C(=O)N[C@@H](c1ccccc1)[C@@H](O)C(=O)O[C@H]1C[C@@]2(O)[C@@H](OC(=O)c3ccccc3)[C@@H]3[C@]4(OC(C)=O)CO[C@@H]4C[C@H](O)[C@@]3(C)C(=O)[C@H](OC(C)=O)C(=C1C)C2(C)C`, the Potency entry was “inactive”.

In the case of `C[C@@]12OC(=O)[C@]1([C@@H](O)[C@@H]1C=CCCC1)NC(=O)[C@H]2CCCl`, the Potency is 235 nM (active).

Turning to `CC1=NN=C(c2ccc(N)cc2)c2cc3c(cc2C1)OCO3`, the Potency entry was “inactive”.

On to `O=S(=O)(c1ccc(Cl)cc1)c1ccc(Cl)cc1`, for which the Potency entry was “inactive”.

For `COc1ccc(N(C(=O)Oc2c(C)cccc2C)c2ccnc(Nc3ccc(N4CCN(C)CC4)cc3)n2)c(OC)c1`, the Potency result was “inactive”.

On to `CC(O)CN1CCN(CC(=O)[O-])CCN(CC(=O)[O-])CCN(CC(=O)[O-])CC1.[Gd+3]` (stereo not given), for which the Potency entry was “inactive”.

Consider `Cc1c(N)nc([C@H](CC(N)=O)NC[C@@H](N)C(N)=O)nc1C(=O)N[C@H](C(=O)N[C@@H](C)[C@H](O)[C@@H](C)C(=O)N[C@@H](C(=O)NCCc1nc(-c2nc(C(=O)NCCC[S+](C)C)cs2)cs1)[C@@H](C)O)C(O[C@H]1O[C@H](CO)[C@H](O)[C@@H](O)[C@@H]1O[C@H]1O[C@H](CO)[C@@H](O)[C@H](OC(N)=O)[C@H]1O)c1cnc[nH]1` (stereo not given in full), for which the Potency result is “inactive”.

Regarding `CC[C@@]1(O)C(=O)OCc2c1cc1n(c2=O)Cc2cc3ccccc3nc2-1`, the Potency was 1180 nM (active).

With `C[C@]12CC[C@@H]3[C@@H](CCC4=CC(=O)CC[C@@H]43)[C@@H]1CC[C@@H]2OC(=O)CCc1ccccc1`, the Potency entry is “inactive”.

Turning to `NC1=NC(=O)N2CC12` (stereo not given), the Potency result was “inactive”.

In the case of `CCCCCCCCc1ccc(O)cc1`, the Potency result is “inactive”.

Turning to `CC[C@@H]1[C@@H](C)O[C@@](O)([C@@H](C)[C@H](O)[C@H](C)[C@H]2OC(=O)C=CC=C[C@@H](C)[C@@H]([C@@H](C)[C@@H](O)[C@H](C)[C@@]3(O)C[C@H](O[C@H]4C[C@H](O)[C@H](O)[C@H](C)O4)[C@H](CC)[C@@H](C)O3)OC(=O)C=CC=C[C@@H]2C)C[C@H]1O[C@H]1C[C@H](O)[C@H](O)[C@H](C)O1`, the Potency is 935 nM (active).

Turning to `CC(C)NCC(O)c1ccc([N+](=O)[O-])cc1` (stereo not given), the Potency result is “inactive”.

Take `C[C@@H]1[C@H](O)[C@@H](C)C=CC=CCCC=CC=CC=CC=C[C@H](O[C@H]2O[C@@H](C)[C@H](O)[C@@H](N)[C@@H]2O)CC2O[C@](O)(C[C@@H](O)[C@H](O)CC[C@@H](O)C[C@@H](O)C[C@@H](O)CC(=O)O[C@H]1C)C[C@H](O)[C@H]2C(=O)O`: the Potency entry was “inactive”.

For `CC(C)Oc1cccc(NC(=O)c2ccccc2C(F)(F)F)c1`, the Potency result was “inactive”.

For `O=[N+]([O-])c1cc([N+](=O)[O-])c2ccccc2c1`, the Potency result is “inactive”.
